“And” between values parts separate entries of the source, which are not always exact repeats. Identical values can stand only once.
assay: probe aXIP binding to arrayed compounds – biochemical, NeuroSMM set, 635/667 nm fluorescence, primary screen (AID 1119); conditions: small-molecule microarray, higher = more signal, called active from +8 up or from −8 down;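 further: probe is the protein aXip251-270 applied at 1 µg/mL to compound-printed slides; binding of probe to printed compounds measured as 667 nm fluorescence plus signal to noise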

Composite Z-score, inactive:
Cc1ccc(S(=O)(=O)N[C@H]2COC(=O)[C@@H](C)COC(=O)[C@H](C)NC(=O)CC=C[C@H]2C)cc1 1.17
C=CCN(C(=O)C1N(CCOCCO)C(=O)C2C(C(=O)O)C3C=CC21O3)C(C)(C)C (stereo not given) 0.519 and -0.158
C=CCN(CCCC)C(=O)C1N(CCOCCO)C(=O)C2C(C(=O)O)C3C=CC21O3 (stereo not given) 0.0673 and 0.289
COc1ccc(COC(=O)NN=C2C[C@@H](O)[C@@H](O)[C@@H]3[C@@H]4C(=O)N(C(C)(C)C)C(=O)[C@@H]4CC[C@H]23)cc1 1.08
COC(=O)C1=C2N(Cc3ccccc3)C(C)=C(C(=O)OC)[C@@H](c3ccccc3)N2C(=O)[C@](O)(C(=O)OC)C1 0.606 and 0.656
C[N+](C)(C)CCCCNC(=O)[C@@H]1C[C@@H]2C(=O)N[C@@H](CCCC[N+](C)(C)C)C(=O)N2[C@@H]1c1cccc(OCCO)c1 0.104 and 2
C[C@@H]1CC[C@H]2C(=O)N3[C@@H](CC[C@@H](C)[C@@H]3c3ccc(-c4ccco4)cc3)C(=O)N2[C@H]1c1ccc(-c2ccco2)cc1 0.705 and 1.24
C=CCN(Cc1ccccc1)C(=O)C1N(c2ccc(CCO)cc2)C(=O)C2C(C(=O)O)C3C=CC21O3 (stereo not given) -0.364 and -0.371
CC(C)N1CC=CC23O[C@@H]4C=CCCOC(=O)C4[C@H]2C(=O)N(C(C)CO)[C@@H]3C1=O (stereo not given in full) 0.238 and 0.848
CC(C)C(=O)N[C@@H]1CCCN1C(=O)C=Cc1ccccc1 1.05
CO[C@@H]1COC(=O)[C@H](Cc2ccccc2)NC(=O)CC=C[C@@H](C)[C@H](OC)COC(=O)[C@@H](C)NC(=O)CC=C[C@H]1C -0.17 and -0.452
COC(=O)[C@@]1(Cc2ccc(OC)cc2)[C@H]2c3cc(C(=O)N(C)C)n(Cc4ccc(O)c(OC)c4)c3C[C@H]2CN1C(=O)c1ccccc1 -0.0164 and -0.483
C=CCN(CCCCC)C(=O)C1N(CCCCCCO)C(=O)C2C(C(=O)O)C3C=CC21O3 (stereo not given) 0.207 and 0.382
O=c1n(-c2ccccc2)c(=O)n2n1CC[C@@H]1C(=NOC[C@@H](O)COCc3ccco3)[C@H]3O[C@H]3[C@@H](O)[C@@H]12 -0.014 and 0.545
CCOC(=O)NN=C1C[C@@H](O)[C@@H](O)[C@@H]2[C@@H]3C(=O)N(Cc4ccc5c(c4)OCO5)C(=O)[C@@H]3CC[C@@H]12 0.221
CCCCCN1CC=CC23O[C@@H]4C=CCCOC(=O)C4[C@H]2C(=O)N(C(C)CO)[C@@H]3C1=O (stereo not given in full) -0.0812 and -0.45
C=C[C@H](OC)[C@@H](O)c1ccc(OCCO)cc1 0.459 and -0.239
CCCCN1CC=CC23O[C@@H]4C=CCCOC(=O)C4[C@H]2C(=O)N(C(C)CO)[C@@H]3C1=O (stereo not given in full) -0.238 and -0.166
C=CCN(CCCCC)C(=O)C1N(CCOCCO)C(=O)C2C(C(=O)O)C3C=CC21O3 (stereo not given) 2.54 and -0.487
C=CCN(CCCCC)C(=O)C(c1cccs1)N(C(=O)/C=C\C(=O)O)c1ccc(CCO)cc1 (stereo not given) 0.598 and -0.378
O=C1NC(=O)C2C1C=CC(C(O)c1ccc([N+](=O)[O-])cc1)N2Nc1ccc(Cl)cc1Cl (stereo not given) -0.35 and -0.195
COC(=O)[C@@]1(Cc2ccccc2)[C@H]2c3cc(C(=O)N(C)C)n(C[C@H](O)CO)c3C[C@H]2CN1C(=O)c1ccccc1 -0.506 and -0.574
CO[C@H]1COC(=O)CC=C[C@@H](C)COC(=O)[C@H](CCSC)NC(=O)CC=C[C@@H]1C 2.77 and 1.61
C=CC[C@@H](O)c1ccc(O)c2ccccc12 1.21 and -0.181
CCOC(=O)C[C@H]1[C@H](OC(=O)c2ccccc2-c2ccccc2)[C@@H](NC(=O)Cc2ccc(OC)cc2)c2cc(OCCCO)ccc2N1C(=O)c1ccc2ccccc2n1 -0.252 and -0.128
CN1C(=O)C2CC=C([C@H]3Oc4ccccc4S(=O)(=O)N4CCC[C@@H]34)CC2C1=O (stereo not given in full) 0.183 and -0.213
C[N+](C)(C)CCCCNC(=O)[C@H]1C[C@H]2C(=O)N[C@@H](CCCC[N+](C)(C)C)C(=O)N2[C@H]1c1ccc(O)cc1 0.472 and 2.29
C=CCN(Cc1ccccc1)C(=O)C1N(c2c(Cl)cccc2CO)C(=O)C2C(C(=O)O)C3C=CC21O3 (stereo not given) -0.874 and -0.317
O=C1[C@H]2[C@H]3[C@H](O)[C@H](O)CC(=NOCc4ccccc4)[C@H]3CC[C@H]2C(=O)N1Cc1ccccc1 -0.283
COC(=O)[C@@]1(Cc2ccc(F)cc2)[C@H]2c3cc(C(=O)N4CCCC4)n(Cc4c(CO)[nH]cc(C)c4=O)c3C[C@H]2CN1C(=O)c1ccccc1 0.418 and 0.724

— PubChem BioAssay
